Source: PubChem BioAssay (several laboratories)
Pemphigus Ab inh – inhibitors of pemphigus antibody binding to DSG3, primary screen, biochemical, bead-based, flow cytometry, scFv-GFP; Desmoglein-3 (Homo sapiens), P32926; DSG3-coupled beads, scFv-anti-DSG3-GFP binding; hits give low values; binding (percent of control), % at 10 µM; actives 0.48% (n = 310,000); AID 588358, 2011;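 active = binding more than 3 SD below its plate's average and above zero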;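 note: hits lower antibody fragment binding to DSG3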
MPTP inh – mitochondrial permeability transition pore inhibitors, primary screen, biochemical, isolated mouse mitochondria, absorbance; Ca2+ swelling absorbance, 30 min; inhibition, % at 10 µM; actives 1.4% (n = 360,000); AID 602449, 2012;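 active = inhibition of 50% or more, scaled per plate between neutral and stimulator controls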
ADAM17 inh – ADAM17 inhibitors, primary screen, biochemical, QFRET; Disintegrin and metalloproteinase domain-containing protein 17 (Homo sapiens), P78536; recombinant ADAM17, EDANS/DABCYL FRET peptide cleavage; inhibition, % at 6.95 µM; actives 0.83% (n = 370,000);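 active = inhibition above the mean of compounds lying between control limits plus 3 SD, set per campaign, cut at about 8.5% in these data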
Target sequence (P78536 215-824 limits assumed): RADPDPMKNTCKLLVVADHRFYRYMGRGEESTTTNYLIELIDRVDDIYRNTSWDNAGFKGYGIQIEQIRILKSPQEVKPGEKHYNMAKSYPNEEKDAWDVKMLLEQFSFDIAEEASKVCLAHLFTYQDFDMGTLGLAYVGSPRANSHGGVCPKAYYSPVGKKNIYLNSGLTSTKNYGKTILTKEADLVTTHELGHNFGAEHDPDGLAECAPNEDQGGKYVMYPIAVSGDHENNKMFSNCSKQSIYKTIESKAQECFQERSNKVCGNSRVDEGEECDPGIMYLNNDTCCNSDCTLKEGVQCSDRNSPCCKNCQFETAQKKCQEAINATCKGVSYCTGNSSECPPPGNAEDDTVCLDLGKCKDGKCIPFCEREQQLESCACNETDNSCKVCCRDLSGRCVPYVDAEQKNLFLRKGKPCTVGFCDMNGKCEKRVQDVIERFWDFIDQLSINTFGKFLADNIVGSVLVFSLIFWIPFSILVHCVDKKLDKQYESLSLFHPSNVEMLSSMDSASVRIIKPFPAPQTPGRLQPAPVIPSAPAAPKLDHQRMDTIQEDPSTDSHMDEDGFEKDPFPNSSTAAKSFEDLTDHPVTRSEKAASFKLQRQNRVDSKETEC
rCAG binder – binders of r(CAG) RNA repeats, primary screen, biochemical, fluorescence; r(CAG) RNA repeat, TO-PRO-1 dye displacement fluorescence; inhibition, % at 3 µM; actives 1.3% (n = 370,000); AID 651821, 2012;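 active = inhibition above the plate cutoff, the mean of all test compounds on that plate plus 3 SD, cut at about 35% in these data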;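 note: higher means more dye released from RNA so lower well fluorescence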
ADAM10 inh – human ADAM10 inhibitors, primary screen, biochemical, QFRET, HTS; Disintegrin and metalloproteinase domain-containing protein 10 (Homo sapiens), O14672; recombinant ADAM10, EDANS/DABCYL FRET peptide cleavage, 3 h; inhibition, % at 7 µM; actives 0.62% (n = 370,000);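 active = inhibition above a per-campaign cutoff equal to the mean of compounds falling between control-based bounds plus 3 SD, cut at about 20% in these data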
KLK7 zymogen act – proKLK7 zymogen activators, primary screen, biochemical, fluorescence intensity | activation, % at 7 µM | actives 0.9% (n = 370,000) | Kallikrein-7 (Homo sapiens), P49862 | purified proKLK7, EDANS-DABCYL substrate fluorescence; 100% is mature enzyme control, 0% vehicle | AID 652039, 2013;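 active = activation above the mean of all tested compounds plus 3 SD, computed per campaign excluding outliers beyond control limits, cut at about 13% in these data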
KLK7 act conf – proKLK7 zymogen activators, confirmation, biochemical, fluorescence intensity, triplicate | shares compounds with KLK7 zymogen act | purified proKLK7, EDANS-DABCYL substrate fluorescence; scaled: vehicle 0, mature enzyme 100 | activation, % at 7 µM | actives 68% (n = 3,200) | AID 686949, 2013;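 active = activation, as change over the incubation, above the mean of all tested compounds plus 3 SD, cut at about 13% in these data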
EDANS-DABCYL int – EDANS-DABCYL substrate optical interference, artefact control for kallikrein-7 zymogen activator project, biochemical, fluorescence intensity, high throughput; no enzyme, 4 h; solvent 0%, active enzyme control 100%; shares compounds with KLK7 zymogen act; actives 80% (n = 3,200); AID 686952, 2013; activation, % at 7 µM;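 active = activation above the all-compound mean plus 3 SD, ignoring values outside control-based bounds, cut at about 4.8% in these data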;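 note: value is the 4 h activation minus the activation read at time zero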
Of the large screens only hits and unclear results are named; the others gave an inactive call (follow-up assays come after a bar, where shown). Only some compounds are listed: those with a hit (about 4.7% of all), similar ones and a draw of the others.

Cn1c(C(=O)N2CCOCC2)cc2c(=O)n3ccccc3nc21	KLK7 zymogen act 61.5 | KLK7 act conf 72.8 | EDANS-DABCYL int 83.9
CN1C(=O)c2cc(NC(=O)Nc3ccc(F)c(F)c3)ccc2OC[C@H]2O[C@@H](CC(=O)O)CC[C@H]21	none (no result: Pemphigus Ab inh, MPTP inh)
COCCNc1nc(Nc2ccc(F)cc2)c2sccc2n1	none (no result: Pemphigus Ab inh)
CC1(C)C2CCC1(C)C(OC(=O)C[n+]1ccccc1N)C2 (centres undefined)	KLK7 zymogen act 52.3 | KLK7 act conf 99.4 | EDANS-DABCYL int 100.3
COc1ccccc1N1CCN(C(c2cccs2)C(C)NC(=O)c2ccncc2)CC1 (centres undefined)	KLK7 zymogen act 295.8 | KLK7 act conf inactive | EDANS-DABCYL int inactive
CN(C)c1nc(N)c2nccnc2n1	KLK7 zymogen act 21.4 | KLK7 act conf inactive | EDANS-DABCYL int inactive
CC1=CC2=C(C=O)C(=O)C(C)(O)C(O)C2=CO1 (centres undefined)	KLK7 zymogen act 21 | KLK7 act conf 29 | EDANS-DABCYL int 27
CCOC(=O)Nc1nc2ccccc2s1	none
CC(=O)/C=C(\C)Nc1ccc(-c2cnc(-c3ccccc3)o2)cc1	KLK7 zymogen act 57 | KLK7 act conf 63 | EDANS-DABCYL int 64
Cc1cccc(Nc2nnc(SCC(=O)Nc3ccc(C(=O)O)cc3)s2)c1	none
CCCc1cc(=O)oc2c(CN3CCCC3)c(O)ccc12	KLK7 zymogen act 60 | KLK7 act conf 72 | EDANS-DABCYL int 69
COc1cc(C2NC(=O)NC(C)=C2C(=O)OC2CCCCC2)cc(Br)c1O (centres undefined)	none
O=C(Nc1ccccc1)Nc1sccc1-c1nc2ccccc2s1	KLK7 zymogen act 35 | KLK7 act conf inactive | EDANS-DABCYL int inactive
O=C1C(NC(=O)N2c3ccccc3C=Cc3ccccc32)CCCCN1Cc1ccc(Cl)cc1 (centres undefined)	none (no result: Pemphigus Ab inh, MPTP inh)
Fc1ccc(-c2cc(-c3nnc4sc(-c5ccco5)nn34)[nH]n2)cc1	none (no result: Pemphigus Ab inh, MPTP inh)
O=C(C1=NN[C@@H]2C(=O)N(c3ccccc3C(F)(F)F)C(=O)[C@H]12)C(c1ccccc1)c1ccccc1	none
O=c1oc2c(CN3CCN(CCO)CC3)c(O)ccc2cc1-c1ccccn1	KLK7 zymogen act 60 | KLK7 act conf 70 | EDANS-DABCYL int 82
Cc1c(Cl)c(=O)oc2cc(OCC(=O)N3CCCC(C)C3)ccc12 (centres undefined)	KLK7 zymogen act 45 | KLK7 act conf 70 | EDANS-DABCYL int 69
CN(C)C=Nc1ccc2nn(-c3ccccc3)nc2c1	KLK7 zymogen act 18.6 (no result: Pemphigus Ab inh) | KLK7 act conf 66.0 | EDANS-DABCYL int 69.2
CC[C@]12c3[nH]c4cc(-c5ccco5)ccc4c3CCN1C(=O)[C@@H](CC(=O)NCCCN(C)C)C[C@@H]2C(=O)N1CCN(C(=O)c2ccco2)CC1	KLK7 zymogen act 84.2 | KLK7 act conf 46.8 | EDANS-DABCYL int 63.4
COc1cccc(C=Nc2ccccc2C(=O)Nc2nccs2)c1OC	KLK7 zymogen act 25.4 | KLK7 act conf inactive | EDANS-DABCYL int inactive
